Reference: PubChem BioAssay AID1159580 (chemical genetic matrix, 2015)
Hit rate of the full screen: of about 5,500 compounds, about 2,000 (36%) were called active. About 18% were inconclusive and are not listed. No stated cut-off is given here; in the data, active means normalized growth mostly below about 0.91 (no sharp cut-off); inconclusive means no clear call, values can overlap the other calls; inactive means mostly above about 0.92. The list shows a part of the results.

Assay: chemical genetic growth profiling, strain panel (AID 1159580);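 further: tested at 20 µM; growth read once vehicle control cultures reached saturation at 30 °C; 1 = growth at the plate median or of vehicle wells; lower values mean less growth of the strain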
Settings: growth OD

Measured: normalized growth

Cc1cc(=O)n(-c2ccccc2)n1C
inactive: S. cerevisiae deletion strains, locus YJR066W, strain TOR1, active compounds read low 0.984 | S. cerevisiae deletion strains, locus YJR075W, strain HOC1, active compounds read low 1 | S. cerevisiae deletion strains, locus YKL009W, strain mrt4, active compounds read low 1 | S. cerevisiae deletion strains, locus YKL068W, active compounds read low 1 | S. cerevisiae deletion strains, locus YKL085W, strain MDH1 (second series), active compounds read low 0.987 | S. cerevisiae deletion strains, locus YKL085W, strain MDH1, active compounds read low 0.987 | S. cerevisiae deletion strains, locus YKL160W, strain elf1, active compounds read low 0.936 | S. cerevisiae deletion strains, locus YKR001C, strain vps1, active compounds read low 1.02 | S. cerevisiae deletion strains, locus YKR026C, strain gcn3, active compounds read low 1 | S. cerevisiae deletion strains, locus YKR091W, strain srl3, active compounds read low 0.99 | S. cerevisiae deletion strains, locus YLL001W, strain dnm1, active compounds read low 0.921 | S. cerevisiae deletion strains, locus YLL026W, active compounds read low 1 | S. cerevisiae deletion strains, locus YLL041C, strain sdh2, active compounds read low 0.991 | S. cerevisiae deletion strains, locus YLR027C, strain aat2, active compounds read low 1 | S. cerevisiae deletion strains, locus YLR039C, strain RIC1, active compounds read low 1.04 | S. cerevisiae deletion strains, locus YLR058C, strain SHM2, active compounds read low 1 | S. cerevisiae deletion strains, locus YLR102C, strain apc9, active compounds read low 0.991 | S. cerevisiae deletion strains, locus YLR113W, strain HOG1, active compounds read low 0.981 | S. cerevisiae deletion strains, locus YLR221C, strain rsa3, active compounds read low 0.976 | S. cerevisiae deletion strains, locus YLR258W, strain gsy2, active compounds read low 1.07 | S. cerevisiae deletion strains, locus YLR262C, strain YPT6 (second series), active compounds read low 0.967 | S. cerevisiae deletion strains, locus YLR262C, strain YPT6, active compounds read low 1.07 | S. cerevisiae deletion strains, locus YLR268W, strain sec22, active compounds read low 0.992 | S. cerevisiae deletion strains, locus YLR320W, strain mms22, active compounds read low 0.96 | S. cerevisiae deletion strains, locus YLR330W, strain CHS5, active compounds read low 1.01 | S. cerevisiae deletion strains, locus YLR342W, strain FKS1 (second series), active compounds read low 1.02 | S. cerevisiae deletion strains, locus YLR342W, strain FKS1, active compounds read low 0.99 | S. cerevisiae deletion strains, locus YLR357W, strain rsc2, active compounds read low 0.988 | S. cerevisiae deletion strains, locus YLR370C, strain arc18, active compounds read low 0.991 | S. cerevisiae deletion strains, locus YLR371W, strain rom2, active compounds read low 0.987 | S. cerevisiae deletion strains, locus YLR384C, strain iki3, active compounds read low 1 | S. cerevisiae deletion strains, locus YLR418C, strain cdc73, active compounds read low 0.995 | S. cerevisiae deletion strains, locus YML016C, strain PPZ1, active compounds read low 1.01 | S. cerevisiae deletion strains, locus YML032C, strain rad52, active compounds read low 0.993 | S. cerevisiae deletion strains, locus YML120C, strain ndi1, active compounds read low 0.97 | S. cerevisiae deletion strains, locus YML124C, strain tub3, active compounds read low 0.984 | S. cerevisiae deletion strains, locus YMR058W, strain fet3, active compounds read low 0.99 | S. cerevisiae deletion strains, locus YMR078C, strain ctf18, active compounds read low 0.975 | S. cerevisiae deletion strains, locus YMR125W, strain sto1, active compounds read low 0.935 | S. cerevisiae deletion strains, locus YMR129W, active compounds read low 0.998 | S. cerevisiae deletion strains, locus YMR205C, strain PFK2, active compounds read low 0.946 | S. cerevisiae deletion strains, locus YMR223W, strain ubp8, active compounds read low 0.99 | S. cerevisiae deletion strains, locus YMR231W, strain pep5, active compounds read low 0.997 | S. cerevisiae deletion strains, locus YMR307W, strain GAS1, active compounds read low 1.09 | S. cerevisiae deletion strains, locus YNL067W, strain RPL9B, active compounds read low 0.995 | S. cerevisiae deletion strains, locus YNL071W, strain lat1, active compounds read low 0.992 | S. cerevisiae deletion strains, locus YNL128W, strain TEP1, active compounds read low 1.01 | S. cerevisiae deletion strains, locus YNL153C, strain GIM3, active compounds read low 0.991 | S. cerevisiae deletion strains, locus YNL183C, strain NPR1, active compounds read low 0.987 | S. cerevisiae deletion strains, locus YNL209W, strain ssb2, active compounds read low 0.994 | S. cerevisiae deletion strains, locus YNL233W, strain BNI4, active compounds read low 0.989 | S. cerevisiae deletion strains, locus YNL248C, strain rpa49, active compounds read low 0.952 | S. cerevisiae deletion strains, locus YNL250W, strain rad50, active compounds read low 1 | S. cerevisiae deletion strains, locus YNL271C, strain bni1, active compounds read low 0.989 | S. cerevisiae deletion strains, locus YNL298W, strain CLA4, active compounds read low 1.01 | S. cerevisiae deletion strains, locus YNL307C, strain MCK1, active compounds read low 0.991 | S. cerevisiae deletion strains, locus YNL322C, strain KRE1 (second series), active compounds read low 0.991 | S. cerevisiae deletion strains, locus YNR049C, strain mso1, active compounds read low 1 | S. cerevisiae deletion strains, locus YNR052C, strain pop2, active compounds read low 0.982 | S. cerevisiae deletion strains, locus YOL006C, strain TOP1, active compounds read low 0.961 | S. cerevisiae deletion strains, locus YOL012C, strain htz1 1.68 | S. cerevisiae deletion strains, locus YOL147C, strain pex11, active compounds read low 0.989 | S. cerevisiae deletion strains, locus YOR001W, strain rrp6, active compounds read low 1.05 | S. cerevisiae deletion strains, locus YOR061W, strain CKA2, active compounds read low 1.02 | S. cerevisiae deletion strains, locus YOR069W, strain VPS5, active compounds read low 1.01 | S. cerevisiae deletion strains, locus YOR070C, strain gyp1, active compounds read low 0.999 | S. cerevisiae deletion strains, locus YOR080W, strain dia2, active compounds read low 0.999 | S. cerevisiae deletion strains, locus YOR083W, strain WHI5, active compounds read low 0.949 | S. cerevisiae deletion strains, locus YOR106W, strain vam3, active compounds read low 0.957 | S. cerevisiae deletion strains, locus YOR136W, strain idh2, active compounds read low 0.986 | S. cerevisiae deletion strains, locus YOR144C, strain elg1, active compounds read low 0.995 | S. cerevisiae deletion strains, locus YOR184W, strain ser1, active compounds read low 1.01 | S. cerevisiae deletion strains, locus YOR231W, strain MKK1, active compounds read low 1.04 | S. cerevisiae deletion strains, locus YOR265W, strain rbl2, active compounds read low 0.994 | S. cerevisiae deletion strains, locus YOR270C, strain vph1, active compounds read low 0.964 | S. cerevisiae deletion strains, locus YOR290C, strain snf2, active compounds read low 0.945 | S. cerevisiae deletion strains, locus YOR316C, strain cot1, active compounds read low 0.985 | S. cerevisiae deletion strains, locus YPL051W, strain arl3, active compounds read low 0.98 | S. cerevisiae deletion strains, locus YPL078C, strain atp4, active compounds read low 0.936 | S. cerevisiae deletion strains, locus YPL106C, strain sse1, active compounds read low 0.981 | S. cerevisiae deletion strains, locus YPL240C, strain hsp82, active compounds read low 1.01 | S. cerevisiae deletion strains, locus YPL256C, strain CLN2, active compounds read low 0.999 | S. cerevisiae deletion strains, locus YPR119W, strain clb2, active compounds read low 0.982 | S. cerevisiae deletion strains, locus YPR141C, strain kar3, active compounds read low 0.995 | S. cerevisiae deletion strains, locus YPR163C, strain tif3, active compounds read low 0.992 | S. cerevisiae deletion strains, locus YPR167C, strain met16, active compounds read low 0.984 | S. cerevisiae deletion strains, strain wtn01, active compounds read low 0.979 | S. cerevisiae strains, strain wild type, active compounds read low 1.01
